3CLpro inhibitor = SARS-CoV 3CLpro protease inhibition; P0C6X7; recombinant SARS-CoV 3CLpro, quenched FRET peptide cleavage; inhibition, % at 6 µM; hit rate 0.14% among 290,000; in the data active = inhibition above about 12%
VHR inh abs = DUSP3 (human) phosphatase inhibition; recombinant VHR phosphatase, pNPP absorbance; hit rate 0.52% among 290,000; P51452; AID 1654; inhibition, % at 13.3 µM; in the data active = inhibition above about 50%
Anthrax LF inh2 = blocks Bacillus anthracis lethal factor protease | hit rate 0.12% among 360,000 | inhibition, % at 10 µM | AID 588501 | P15917 | multiplex microsphere protease cleavage assay, LF; also: plate controls were buffer without enzyme for full effect and enzyme alone for no effect
Target sequence (P15917 whole entry, looked up): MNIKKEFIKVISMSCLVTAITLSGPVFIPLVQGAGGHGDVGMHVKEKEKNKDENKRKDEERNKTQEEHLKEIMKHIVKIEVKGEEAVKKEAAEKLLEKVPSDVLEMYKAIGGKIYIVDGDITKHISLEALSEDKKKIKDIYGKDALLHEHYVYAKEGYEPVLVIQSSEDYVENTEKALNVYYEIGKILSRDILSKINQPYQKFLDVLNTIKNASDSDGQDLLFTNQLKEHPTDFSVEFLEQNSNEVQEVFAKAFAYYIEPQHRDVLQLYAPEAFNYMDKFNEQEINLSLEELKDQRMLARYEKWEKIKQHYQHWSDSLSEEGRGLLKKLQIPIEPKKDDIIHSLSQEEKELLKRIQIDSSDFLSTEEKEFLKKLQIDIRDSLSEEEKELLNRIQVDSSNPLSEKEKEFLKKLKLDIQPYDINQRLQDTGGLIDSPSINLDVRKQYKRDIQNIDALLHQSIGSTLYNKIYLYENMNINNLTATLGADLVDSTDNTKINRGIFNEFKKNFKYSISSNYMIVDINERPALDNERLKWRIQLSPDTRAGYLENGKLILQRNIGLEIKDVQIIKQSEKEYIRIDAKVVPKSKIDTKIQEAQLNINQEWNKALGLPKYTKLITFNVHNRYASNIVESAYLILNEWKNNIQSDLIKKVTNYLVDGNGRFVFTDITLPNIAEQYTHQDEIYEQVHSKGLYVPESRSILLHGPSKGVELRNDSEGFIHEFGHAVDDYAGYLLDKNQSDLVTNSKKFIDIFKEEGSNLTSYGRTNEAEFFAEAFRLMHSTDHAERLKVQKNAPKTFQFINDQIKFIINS
BoNT F protease = blocks Botulinum neurotoxin F light chain protease; Multiplex microsphere protease cleavage assay, flow cytometry; inhibition, % at 10 µM; hit rate 0.22% among 360,000; AID 588497; in the data active = inhibition above about 35%, passing the limit was not always enough; inconclusive = no clear call, values can overlap the other calls; also: plate controls were buffer without enzyme for full effect and enzyme alone for no effect
Bead autofluor = counter-screen for toxin protease inhibitors: compound fluorescence; AID 624483; hit rate 3.1% among 360,000; fluorescence intensity (concentration not given with the values); compound autofluorescence counterscreen, microsphere flow cytometry; active compounds read high; in the data active = fluorescence intensity above about 16000; inconclusive = no clear call, values can overlap the other calls
BoNT-A LC inh2 = inhibitors of Botulinum neurotoxin A light chain protease; multiplex microsphere protease substrate cleavage, flow cytometry; inhibition, % at 10 µM; hit rate 0.17% among 360,000; AID 588499; also: plate controls were buffer without enzyme for full effect and enzyme alone for no effect
* marks the source's active call; other numbers are inactive results; ? = inconclusive; / = no result shown. Hits are enriched below; roughly 3.9% of the tested compounds scored in any of these assays. Rule as the data show it, unless noted: active = inhibition above about 30%; inconclusive = no clear call, values can overlap the other calls; inactive = below that.

SMILES	3CLpro inhibitor	VHR inh abs	Anthrax LF inh2	BoNT F protease	Bead autofluor	BoNT-A LC inh2
CCOc1ccc2nc(NC(=O)CSc3nc4c(c(=O)n(C)c(=O)n4C)n3C(C)C)sc2c1	1	8	-1	4	5932	0
Cc1ccc(N2C(=O)C3C4C=CC(CC4)C3C2=O)c([N+](=O)[O-])c1 (configuration not stated)	-2	55*	-8	-14	4119	0
COc1cccc(CNCC(O)COc2ccc(C(=O)c3ccccc3)cc2)c1 (configuration not stated)	4	52*	-3	-8	6149	-2
COC(=O)C1=C(C)OC(N)=C(C#N)C12C(=O)Nc1ccccc12 (configuration not stated)	3	4	-8	-9	4542	-1
COc1ccc(N(C)S(=O)(=O)c2cccc(C(=O)OCC(=O)c3c(N)n(C)c(=O)n(C)c3=O)c2)cc1	/	/	-3	-6	3455	0
CC1(NC(=O)COc2ccccc2-c2ccccc2)CCS(=O)(=O)C1 (configuration not stated)	0	12	-5	-4	16681*	0
Cc1ccc(S(=O)(=O)/C(=C\N(C)C)c2cnc(Cl)s2)cc1	1	-1	-8	-1	3950	0
COC(=O)c1scc(C)c1N/N=C(\C)c1cc(F)c(Cl)cc1F	0	-11	-2	-2	16330*	0
O=C(O)c1cccc(NS(=O)(=O)/C=C/c2ccccc2)c1	2	19	-6	0	19766*	2
COc1ccc(C(=O)N2CCOC2CNC(=O)C(=O)NCc2ccc3c(c2)OCO3)cc1 (configuration not stated)	10	26	-1	0	4354	0
COc1ccc(CCNC(=O)C2CCN(Cc3nc(-c4cccc(Cl)c4)oc3C)CC2)cc1OC	0	-10	-3	-4	6376	-1
C(=NNc1ccc2ccccc2n1)c1ccccn1	/	/	-1	-13	5722	-1
Cc1ccc(C)c(NC(=O)C2CCC(C)(C(=O)O)C2(C)C)c1 (configuration not stated)	-3	-5	-1	-6	24078*	-4
Cc1ccc(-n2c3c(c(=O)[nH]c2=O)C(C(F)(F)F)(C(F)(F)F)NC(=O)N3)cc1	5	13	1	-1	16132*	1
COc1ccc2c(C)cc(SCC#N)nc2c1	0	11	-2	-3	16543*	2
Cc1cc(=O)[nH]c(SCc2cccc(Br)c2)n1	6	15	-1	3	2170	1
CCOC(=O)N1CCN(C(=O)CSCC(=O)Nc2nc(-c3ccc(Cl)s3)cs2)CC1	3	5	0	-1	22328*	1
Nc1c(-c2ccccc2)cnn1-c1cccc([N+](=O)[O-])c1	6	35	-5	-1	17591*	-2
CCN(CC)S(=O)(=O)c1ccc(C(=O)NCc2n[nH]c(=S)n2-c2ccc(Cl)c(Cl)c2)cc1	4	-35	0	-1	2610	0
O=C1CCC(C(=O)N2CCCC(C(=O)c3ccc4ccccc4c3)C2)=NN1 (configuration not stated)	-6	50*	-2	-1	5699	1
Cc1cccn2c(=O)c(C=Nc3ccc(Cl)cc3)c(NCCO)nc12	-3	26	0	-4	21575*	-2
CCOc1ccc(S(=O)(=O)Nc2cccc(C(=O)NCCCn3ccnc3)c2)cc1	/	/	-8	1	3893	0
COc1ccccc1CC(=O)O/N=C(\N)Cc1cccc2ccccc12	2	3	3	-1	22659*	2
CCOC(=O)Nc1ccc(S(=O)(=O)Nc2nccc(C)n2)cc1	3	0	?	?	?	?
COc1ccc(-n2c(SCC(=O)NC3CCCCC3)nc3ccsc3c2=O)cc1	3	7	0	0	21037*	?
SMILES	3CLpro inhibitor	VHR inh abs	Anthrax LF inh2	BoNT F protease	Bead autofluor	BoNT-A LC inh2
CC(C)C(NC(=O)c1c(F)cccc1F)C(=O)NCCc1ccc(S(N)(=O)=O)cc1 (configuration not stated)	-3	41	3	-5	6025	0
Cc1ccc(Nc2c([N+](=O)[O-])c(=O)n(C)c3ccccc23)cc1C	-9	-4	2	3	21534*	6
O=C(c1ccco1)N1CCN(C(=O)c2nn3cccnc3c2Cl)CC1	0	33	-1	-1	22749*	0
Cc1ccc(OCC(=O)N/N=C\c2c(C)[nH]n(-c3ccccc3)c2=O)c([N+](=O)[O-])c1	1	56*	-2	-5	2284	-2
CCOC(=O)C1=C(c2ccccc2)Nc2ncnn2C1c1ccccn1 (configuration not stated)	1	10	-1	8	3777	1
O=C(NCCN1CCCCC1)Nc1ccc(Cl)cc1	-1	57*	14	-18	?	-4
CCCCCCN(C(=O)CCCCCN1C(=O)NC(c2ccc([N+](=O)[O-])cc2)C(C(=O)OCc2ccccc2)=C1C)C(C(=O)NCCCC)C1CCCCC1 (configuration not stated)	/	/	-7	1	3630	0
CC(C)CC(C(=O)NCC1CCCO1)N(C(=O)Cn1nnc(-c2ccc(F)cc2)n1)c1cccc(C(F)(F)F)c1 (configuration not stated)	0	14	-1	-2	23362*	?
O=C(Nc1sc2c(c1C(=O)O)CCCCC2)c1cccs1	9	15	0	-1	4271	0
O=C(CSc1nc2ccccc2s1)N/N=C/c1ccco1	2	-4	-2	-18	2121	-1
COc1ccc(-c2c(S(=O)(=O)c3ccccc3)cnn2-c2ccccc2)cc1	-4	24	-2	-1	21873*	1
O=C(OCc1nnc(-c2ccccc2)o1)C1CC(=O)N(Cc2ccco2)C1 (configuration not stated)	-4	13	-2	-4	3525	-2
Cc1cccc(-n2ncc3c2CCCC3NC(=O)C2=CC(=O)CC(C)(C)O2)c1C (configuration not stated)	1	19	3	2	6035	2
CCN(CC)CCNC(=O)c1ccc2c(=O)n(C3CCCC3)c(=S)[nH]c2c1	5	21	-1	1	20853*	0
O=C(Nc1ccccc1F)N1CCCC1c1cccnc1 (configuration not stated)	3	13	4	?	3917	?
O=C(Nc1nc2c(s1)CCCC2)C1CCCN1C(=O)c1cccs1 (configuration not stated)	-2	8	0	-1	16410*	0
COc1ccc(CCNC(=O)CSCc2ccc([N+](=O)[O-])cc2)cc1	-2	-7	0	2	2142	0
COCCOC(=O)N1CCCCC1c1cc(C(=O)Nc2cccc3c2CCCC3)no1 (configuration not stated)	/	/	-4	2	3874	0
C[C@H](NC(=O)C1CCN(C(=O)[C@@H]2CCCN2C(=O)OC(C)(C)C)CC1)C(=O)NCc1ccc(F)cc1	/	/	-1	0	5563	0
O=C(c1cc(Cl)cc(Cl)c1)N1CCC2CC1c1cc(N3CCCCC3)ccc12 (configuration not stated)	/	/	0	26	24126*	-9
CCCc1cc(=O)[nH]c(Nc2ccc(N3CCCCC3)cc2)n1	-1	10	-9	-14	20834*	2
CCOC(=O)Cc1csc(NC(=O)CN2CCCCC2)n1	-5	9	-4	-17	2879	1
Cn1cc(C(=O)C(=O)NC2CCCCC2)c2ccccc21	-1	5	-5	-12	6517	-1
O=S1(=O)N[C@@H](Cc2ccccc2)COc2cc(N3CCC[C@@H]3CO)ccc21	/	/	-3	10	5387	0
